Results filed as inconclusive are left out. Active and inactive are the calls of the source. Calls follow the shape of the dose curve; as a rule, active = well fitted cell-killing curve with a large enough effect; inconclusive = small, poorly fitted or top-dose-only effect, or effect the other way; inactive = no such curve, though single readings can be large or run the other way.
Potency is read from the fitted curve at half-maximal effect.

The nature of the first test: Quantitative High-Throughput drug screen in 47 multiple myeloma cell lines against the NCATS MIPE library collection: OCIMY5_PLB cell viability assay (AID 1918988). Also: nearly all actives have a fitted effect of over 65% in size. The following applies: OCI-MY5 myeloma viability, ATP luminescence, 48 h; series mostly up to 45.8 µM. In short, it runs like this:
(§1)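 Inhibition of viability over 48 h was scored by ATP content (CellTiter-Glo) in 500-cell wells. Zero and full viability were defined by media-only and DMSO-only wells.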
Take `CC=C1NC(=O)[C@H]2CSSCCC=C[C@H](CC(=O)N[C@H](C(C)C)C(=O)N2)OC(=O)[C@H](C(C)C)NC1=O`: the Potency is 6.6 nM (active).
Turning to `O=C(Nc1nc2cccc(-c3ccc(CN4CCS(=O)(=O)CC4)cc3)n2n1)C1CC1`, the Potency is 6620 nM (active).
Turning to `COCCn1c2c([n+](Cc3cnccn3)c1C)C(=O)c1ccccc1C2=O`, the Potency was 7.4 nM (active).
Turning to `CCc1c2c(nc3ccc(O)cc13)-c1cc3c(c(=O)n1C2)COC(=O)[C@]3(O)CC`, the Potency was 1180 nM (active).
On to `CCC[C@H](NC(=O)C(C#N)=Cc1cccc(Br)n1)c1ccccc1`, for which the Potency was 2090 nM (active).
Regarding `CC(NCc1ccc2c(c1)nc(NC(=O)c1ccc(-c3cn[nH]c3)s1)n2CC(C)(C)O)C(C)(C)C` (stereo not given), the Potency is 235 nM (active).
For `CNC(=O)c1c(F)cccc1Nc1nc(Nc2cc3c(cc2OC)CCN3C(=O)CN(C)C)nc2[nH]ccc12`, the Potency is 1660 nM (active).
Turning to `CC(C)CC(=O)Nc1n[nH]c2c1CN(C(=O)C1CCN(C)CC1)C2(C)C`, the Potency is 1320 nM (active).
On to `COc1cc2c(cc1-c1c(C)noc1C)ncc1[nH]c(=O)n([C@H](C)c3ccccn3)c12`, for which the Potency was 1050 nM (active).
Consider `COc1cc(=C2C=c3ccccc3=N2)[nH]c1=Cc1[nH]c(C)cc1C`, for which the Potency was 833 nM (active).
Take `Nc1nc(Nc2ccc(S(N)(=O)=O)cc2)nn1C(=O)c1c(F)cccc1F`: the Potency was 7430 nM (active).
As to `NC(=O)c1c(OCc2c(F)cc(Br)cc2F)nsc1NC(=O)NCCCCN1CCCC1`, the Potency was 23500 nM (active).
As for `CCOC(=O)C1=C(C)NC2=C(C(=O)CC(C)(C)C2)C1c1ccc(-c2ccccc2)cc1` (stereo not given), the Potency was 20900 nM (active).
On to `Nc1cc(C(F)(F)F)c(-c2cc(N3CCOCC3)nc(N3CCOCC3)n2)cn1`, for which the Potency was 187 nM (active).
Same read-out and setting: as for `O=C(Nc1cn[nH]c1-c1nc2ccc(CN3CCOCC3)cc2[nH]1)NC1CC1`, the figure is 4180 nM (active); as for `C[C@@]12O[C@@H](C[C@]1(O)CO)n1c3ccccc3c3c4c(c5c6ccccc6n2c5c31)CNC4=O`, 526 nM (active); as for `CNC(=O)c1cc(Oc2ccc(NC(=O)Nc3cc(C(C)(C)C)nn3-c3ccc4ncccc4c3)c(F)c2)ccn1`, 6620 nM (active).
Consider `O=C(CCCCCCC(=O)Nc1ccc([C@H]2O[C@@H](CSc3nc(-c4ccccc4)c(-c4ccccc4)o3)C[C@@H](c3ccc(CO)cc3)O2)cc1)NO`, for which the Potency was 11800 nM (active).
Turning to `O=C(NCCCNc1nc(Nc2cccc(NC(=O)N3CCCC3)c2)ncc1I)c1cccs1`, the Potency was 13200 nM (active).
On to `NC1(Cc2ccc(Cl)cc2)CCN(c2ncnc3[nH]ccc23)CC1`, for which the Potency was 9350 nM (active).
Same read-out and setting: as for `CC(C)[C@H](C(=O)Nc1ccc(C(=O)NO)cc1)c1ccccc1`, the figure is 526 nM (active); as for `COC(=O)Nc1ccc(-c2nc(N3CCOCC3)c3cnn(C4CCN(Cc5cccnc5)CC4)c3n2)cc1`, 20900 nM (active).
As for `C#Cc1cccc(Nc2ncnc3cc(OC)c(OCCCCCCC(=O)NO)cc23)c1`, the Potency is 5.3 nM (active).
With `CCC1=C[C@@H]2CN(C1)Cc1c([nH]c3ccccc13)[C@@](C(=O)OC)(c1cc3c(cc1OC)N(C)[C@@H]1[C@@](O)(C(=O)OC)[C@H](OC(C)=O)[C@]4(CC)C=CCN5CC[C@]31[C@@H]54)C2`, the Potency is 6.6 nM (active).
Still for that read-out and setting: as for `CN1CCN(Cc2ccc(NC(=O)Nc3ccc(Oc4cc(NC(=O)C5CC5)ncn4)cc3)cc2C(F)(F)F)CC1`, the figure is 332 nM (active); as for `C=CC(=O)Nc1cc2c(Nc3ccc(F)c(Cl)c3)ncnc2cc1OCCCN1CCOCC1`, 5900 nM (active).
On the same count and under the same terms, as for `O=C(Cc1ccc(-c2ccc(OCCN3CCOCC3)cc2)cn1)NCc1ccccc1`, the figure is 11.8 nM (active).
With `CC(C)c1ccc(Cn2ccc3c4c(N)nc(NC5CC5)nc4ccc32)cc1`, the Potency is 2350 nM (active).
Same read-out and setting: the same measure for `COCCOc1ccc2c(c1)ncn2-c1ccc2cccc(N3CCC(N)CC3)c2n1`: 235 nM (active).
As to `Cc1ccc(-c2ncn(-c3ccc(Nc4nccc(-c5cccc(N6CCOCC6)c5)n4)cc3)n2)cn1`, the Potency was 52.6 nM (active).
In the case of `CC[C@@]1(O)C(=O)OCc2c1cc1n(c2=O)Cc2cc3cc(O)ccc3nc2-1`, the Potency was 1660 nM (active).
Consider `c1cc(-c2cnn3cc(-c4ccc(OCCN5CCCCC5)cc4)cnc23)ccn1`, for which the Potency is 4690 nM (active).
`CC(C)c1cnn2c(NCc3ccccc3)cc(N[C@@H](CO)[C@H](O)CO)nc12`: the Potency was 235 nM (active).
Same read-out and setting: as for `C[C@@H](Oc1cc(-c2cnn(C3CCNCC3)c2)cnc1N)c1c(Cl)ccc(F)c1Cl`, the figure is 5260 nM (active).
Same read-out and setting: the same measure for `COc1cccc2nc(-c3cccs3)nc(NN3C(=O)C=C(C)C3=O)c12`: 41.8 nM (active).

The next test in a line: Quantitative High-Throughput drug screen in 47 multiple myeloma cell lines against the NCATS MIPE library collection: OPM1_PLB cell viability assay (AID 1918989). Also: nearly all actives have a fitted effect of over 40% in size. The note with it: CellTiter-Glo, 48 h; series mostly up to 45.8 µM. The gist of the method:
as §1
As for `CC=C1NC(=O)[C@H]2CSSCCC=C[C@H](CC(=O)N[C@H](C(C)C)C(=O)N2)OC(=O)[C@H](C(C)C)NC1=O`, the Potency is 13.2 nM (active).
With `O=C(Nc1nc2cccc(-c3ccc(CN4CCS(=O)(=O)CC4)cc3)n2n1)C1CC1`, the Potency is 14800 nM (active).
`COCCn1c2c([n+](Cc3cnccn3)c1C)C(=O)c1ccccc1C2=O`: the Potency is 29.6 nM (active).
`CCc1c2c(nc3ccc(O)cc13)-c1cc3c(c(=O)n1C2)COC(=O)[C@]3(O)CC`: the Potency was 935 nM (active).
For the molecule `CCC[C@H](NC(=O)C(C#N)=Cc1cccc(Br)n1)c1ccccc1`, the Potency is 935 nM (active).
As for `CC(NCc1ccc2c(c1)nc(NC(=O)c1ccc(-c3cn[nH]c3)s1)n2CC(C)(C)O)C(C)(C)C` (stereo not given), the Potency was 264 nM (active).
Regarding `CNC(=O)c1c(F)cccc1Nc1nc(Nc2cc3c(cc2OC)CCN3C(=O)CN(C)C)nc2[nH]ccc12`, the Potency was 7430 nM (active).
In the case of `CC(C)CC(=O)Nc1n[nH]c2c1CN(C(=O)C1CCN(C)CC1)C2(C)C`, the Potency is 2090 nM (active).
Turning to `COc1cc2c(cc1-c1c(C)noc1C)ncc1[nH]c(=O)n([C@H](C)c3ccccn3)c12`, the Potency was 1480 nM (active).
On the same count and under the same terms, the same measure for `COc1cc(=C2C=c3ccccc3=N2)[nH]c1=Cc1[nH]c(C)cc1C`: 5900 nM (active); for `Nc1nc(Nc2ccc(S(N)(=O)=O)cc2)nn1C(=O)c1c(F)cccc1F`: 7430 nM (active); for `NC(=O)c1c(OCc2c(F)cc(Br)cc2F)nsc1NC(=O)NCCCCN1CCCC1`: 13200 nM (active).
Consider `CCOC(=O)C1=C(C)NC2=C(C(=O)CC(C)(C)C2)C1c1ccc(-c2ccccc2)cc1` (stereo not given), for which the Potency was 16600 nM (active).
On the same count and under the same terms, as for `Nc1cc(C(F)(F)F)c(-c2cc(N3CCOCC3)nc(N3CCOCC3)n2)cn1`, the figure is 1050 nM (active).
In the case of `O=C(Nc1cn[nH]c1-c1nc2ccc(CN3CCOCC3)cc2[nH]1)NC1CC1`, the Potency is 1660 nM (active).
Regarding `C[C@@]12O[C@@H](C[C@]1(O)CO)n1c3ccccc3c3c4c(c5c6ccccc6n2c5c31)CNC4=O`, the Potency is 264 nM (active).
Same read-out and setting: the same measure for `CNC(=O)c1cc(Oc2ccc(NC(=O)Nc3cc(C(C)(C)C)nn3-c3ccc4ncccc4c3)c(F)c2)ccn1`: 5260 nM (active); for `O=C(CCCCCCC(=O)Nc1ccc([C@H]2O[C@@H](CSc3nc(-c4ccccc4)c(-c4ccccc4)o3)C[C@@H](c3ccc(CO)cc3)O2)cc1)NO`: 8330 nM (active).
Consider `O=C(NCCCNc1nc(Nc2cccc(NC(=O)N3CCCC3)c2)ncc1I)c1cccs1`, for which the Potency is 3720 nM (active).
On to `NC1(Cc2ccc(Cl)cc2)CCN(c2ncnc3[nH]ccc23)CC1`, for which the Potency is 1480 nM (active).
Take `CC(C)[C@H](C(=O)Nc1ccc(C(=O)NO)cc1)c1ccccc1`: the Potency is 469 nM (active).
On the same count and under the same terms, the same measure for `COC(=O)Nc1ccc(-c2nc(N3CCOCC3)c3cnn(C4CCN(Cc5cccnc5)CC4)c3n2)cc1`: 83.3 nM (active).
Regarding `C#Cc1cccc(Nc2ncnc3cc(OC)c(OCCCCCCC(=O)NO)cc23)c1`, the Potency was 264 nM (active).
Consider `CCC1=C[C@@H]2CN(C1)Cc1c([nH]c3ccccc13)[C@@](C(=O)OC)(c1cc3c(cc1OC)N(C)[C@@H]1[C@@](O)(C(=O)OC)[C@H](OC(C)=O)[C@]4(CC)C=CCN5CC[C@]31[C@@H]54)C2`, for which the Potency is 26.4 nM (active).
`CN1CCN(Cc2ccc(NC(=O)Nc3ccc(Oc4cc(NC(=O)C5CC5)ncn4)cc3)cc2C(F)(F)F)CC1`: the Potency is 166 nM (active).
Still for that read-out and setting: the same measure for `C=CC(=O)Nc1cc2c(Nc3ccc(F)c(Cl)c3)ncnc2cc1OCCCN1CCOCC1`: 2960 nM (active); for `O=C(Cc1ccc(-c2ccc(OCCN3CCOCC3)cc2)cn1)NCc1ccccc1`: 29.6 nM (active).
Consider `CC(C)c1ccc(Cn2ccc3c4c(N)nc(NC5CC5)nc4ccc32)cc1`, for which the Potency is 1870 nM (active).
For `COCCOc1ccc2c(c1)ncn2-c1ccc2cccc(N3CCC(N)CC3)c2n1`, the Potency is 93.5 nM (active).
For the molecule `Cc1ccc(-c2ncn(-c3ccc(Nc4nccc(-c5cccc(N6CCOCC6)c5)n4)cc3)n2)cn1`, the Potency is 83.3 nM (active).
As for `CC[C@@]1(O)C(=O)OCc2c1cc1n(c2=O)Cc2cc3cc(O)ccc3nc2-1`, the Potency is 2960 nM (active).
With `c1cc(-c2cnn3cc(-c4ccc(OCCN5CCCCC5)cc4)cnc23)ccn1`, the Potency is 4180 nM (active).
For the molecule `CC(C)c1cnn2c(NCc3ccccc3)cc(N[C@@H](CO)[C@H](O)CO)nc12`, the Potency is 235 nM (active).
For the molecule `C[C@@H](Oc1cc(-c2cnn(C3CCNCC3)c2)cnc1N)c1c(Cl)ccc(F)c1Cl`, the Potency was 5900 nM (active).
The same measure, in the same setting: as for `COc1cccc2nc(-c3cccs3)nc(NN3C(=O)C=C(C)C3=O)c12`, the figure is 83.3 nM (active).

Source of the values: PubChem BioAssay (NCATS).
